Source: ChEMBL document CHEMBL1157539, “Thousands of chemical starting points for antimalarial lead identification” (Nature, 2010)

tested on: HepG2; assay: GSK_TCMDC: Percent inhibition of human HepG2 cell line. Test compounds present at 10uM.; assay type: functional

SMILES | Inhibition [%]
CN1CCCN(c2ccnc3cc4c(cc23)N(C(=O)c2ccc(Cl)c(Cl)c2)CC4)CC1.Cl | 20
CC[C@H](NC(=O)c1c(CC2CCN(CC(C)=O)CC2)c(-c2ccccc2)nc2ccccc12)c1ccccc1 | 7
COC(=O)c1ccc(C(=O)NCCCCN2CCC(c3ccc4c(c3OC)CCCC4)CC2)cc1-c1ccc(C(F)(F)F)cc1 | 24
CCn1ccc2c(N3CCCCS3(=O)=O)cc(C(=O)N[C@@H](Cc3ccccc3)[C@H](O)CNC(C)(C)CCCC(C)C)cc21 | 23
O=C(NCCCCN1CCC(c2ccc(Br)cc2)CC1)c1ccc(NC(=O)c2ccc(Cl)cc2)cc1 | 17
C=CCc1cc(Cc2cnc(N)nc2N)c2ccc(C)nc2c1O | 51
CC1(C)C(=O)Nc2ccccc2N1C(=O)CN1CCN(c2ccccc2O)CC1 | 7
CCCCCCCC1CC(CC(=O)Nc2ccnc3ccc(OC)cc23)CN1 (centres undefined) | 22
Cl.O=c1cc(NCCCCNCc2ccc(Br)c(Br)c2)[nH]c2ccccc12 | 13
CN(C)CCOc1cc(NC(=O)Nc2ccc(Oc3ccccc3)cc2)ccc1I.Cl | 13
COc1ccc(CNCc2ccc(-c3cccc(-c4nc5ccccc5[nH]4)c3)cc2)cc1.O=C(O)C(F)(F)F | 57
O=C(Nc1ccc(Cl)c(Cl)c1)Nc1ccccc1N1CCNCC1.O=C(O)C(F)(F)F | 17
CN(C)CCCN1C(=O)c2[nH]nc(-c3ccc(Cl)cc3O)c2C1c1ccc(Cl)cc1 (centres undefined) | 57
NS(=O)(=O)c1cccc(Nc2nccc(-c3cnn4ncccc34)n2)c1 | 39
